Assay [1] deals with Estrogen receptor (Homo sapiens) (UniProt P03372). The assay is described as follows: qHTS assay for small molecule agonists of estrogen receptor alpha signaling (AID 588514). Further: nearly all actives have a fitted effect of over 70% in size. Further: potency means the concentration at half of the fitted maximal effect.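 On activation: 0% = vehicle only and 100% = reference agonist.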 The method, boiled down: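 ER-alpha-UAS-bla GripTite HEK293 cells, 5000/well in 2% charcoal/dextran-stripped FBS medium, treated with compound titrations 18 h at 37 C. CCF4 beta-lactamase read by fluorescence after 2 h RT; normalised to 20 nM 17-beta-estradiol (100%) and DMSO (0%), Hill fit for EC50 and efficacy.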
Sequence of Estrogen receptor (Homo sapiens) (P03372 whole entry, looked up): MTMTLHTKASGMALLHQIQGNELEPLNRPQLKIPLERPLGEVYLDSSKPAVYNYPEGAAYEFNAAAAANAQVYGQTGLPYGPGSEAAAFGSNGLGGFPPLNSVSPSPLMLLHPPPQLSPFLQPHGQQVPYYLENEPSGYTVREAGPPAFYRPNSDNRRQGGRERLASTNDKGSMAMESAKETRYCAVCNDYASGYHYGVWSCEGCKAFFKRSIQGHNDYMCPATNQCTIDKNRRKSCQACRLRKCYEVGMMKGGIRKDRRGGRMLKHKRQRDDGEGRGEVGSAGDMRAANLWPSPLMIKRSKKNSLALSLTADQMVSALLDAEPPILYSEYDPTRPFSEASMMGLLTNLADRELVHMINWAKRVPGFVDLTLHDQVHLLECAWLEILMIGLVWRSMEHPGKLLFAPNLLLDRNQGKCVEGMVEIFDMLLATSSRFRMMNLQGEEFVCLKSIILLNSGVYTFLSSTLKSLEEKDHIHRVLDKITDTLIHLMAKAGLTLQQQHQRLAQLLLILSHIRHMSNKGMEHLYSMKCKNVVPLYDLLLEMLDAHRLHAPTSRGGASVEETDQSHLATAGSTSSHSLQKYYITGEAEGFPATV
(Quantitative high-throughput screening tests each substance at several concentrations.)

Assay [2] deals with Androgen receptor (Homo sapiens) (UniProt P10275). The assay is described as follows: qHTS assay for small molecule agonists of androgen receptor signaling (AID 588515; active means well fitted curve in the direction sought with a large enough effect in the signal ratio, with a control signal flat; inconclusive means small, poorly fitted or top-dose-only effect, or effect the other way, or a change in a side signal; inactive means no such curve, though single readings can be large or run the other way; the % refers to the signal ratio; further: potency means the concentration at half of the fitted maximal effect; on activation: on the % scale 0 is the no-effect control and ±100 the full control effect). The following applies: AR-UAS-bla HEK293, beta-lactamase ratio, agonist 16 h; activation: stronger effect = higher value. In outline:
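EC50 and efficacy came from Hill fits of titrations (up to 92 uM) normalized to 30 nM R1881 as 100% and DMSO as 0%. Compound exposure was 16 h at 37 C on AR-UAS-bla HEK293 cells, with a 405/460/530 nm CCF4 fluorescence read.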

Assay [3] has the same target. Description: qHTS assay for small molecule antagonists of androgen receptor signaling (AID 588516; active means well fitted curve in the direction sought with a large enough effect in the signal ratio, with a control signal flat, not every such curve was filed as active; inconclusive means small, poorly fitted or top-dose-only effect, or effect the other way, or a change in a side signal; inactive means no such curve, though single readings can be large or run the other way; the % refers to the signal ratio; further: on the % scale 0 is the no-effect control and ±100 the full control effect). The method, boiled down: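 Cells were plated and incubated 5 h, compounds added in titration, then R1881 (10 nM final) as agonist. After 16 h at 37 C, CCF4 substrate was loaded for 2 h at room temperature and fluorescence measured.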
Assay [4] has as its target Peroxisome proliferator-activated receptor delta (Homo sapiens) (UniProt Q03181). The assay is described as follows: qHTS assay for small molecule agonists of peroxisome proliferator-activated receptor delta signaling (AID 588534).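 Further: 0% = DMSO basal wells and 100% = positive control agonist at 10 µM.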 In outline: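 Cells carrying a PPAR-delta beta-lactamase reporter were treated with compounds for 18 h at 37 °C in agonist mode. CCF4 fluorescence was read after 2 h; EC50 and efficacy from Hill fits.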

Assay [5] in a line: qHTS assay for small molecule antagonists of peroxisome proliferator-activated receptor delta signaling (AID 588535; active means well fitted inhibition curve with a large enough effect in the signal ratio, with a control signal flat, not every such curve was filed as active; inconclusive means small, poorly fitted or top-dose-only effect, or effect the other way, or a change in a side signal; inactive means no such curve, though single readings can be large or run the other way; the % refers to the signal ratio;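 on max response: cells co-treated with a PPAR-delta agonist as stimulator during compound exposure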). The following applies: HEK293T PPARd-UAS-bla, beta-lactamase FRET ratio, 18 h; 460 nm channel. The method, boiled down:
(§1)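 Antagonist-mode beta-lactamase reporter (GeneBLAzer PPAR-delta-UAS-bla) in HEK293T cells, 2% charcoal/dextran FBS, 4000 cells/well. Compound titrations, 18 h at 37 C; CCF4 ratio read, IC50 and efficacy from Hill fits.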

The target in assay [6] is Peroxisome proliferator-activated receptor delta (Homo sapiens) (UniProt Q03181). The description is as above. The method, boiled down: as §1
Sequence of Peroxisome proliferator-activated receptor delta (Homo sapiens) (Q03181 whole entry, looked up): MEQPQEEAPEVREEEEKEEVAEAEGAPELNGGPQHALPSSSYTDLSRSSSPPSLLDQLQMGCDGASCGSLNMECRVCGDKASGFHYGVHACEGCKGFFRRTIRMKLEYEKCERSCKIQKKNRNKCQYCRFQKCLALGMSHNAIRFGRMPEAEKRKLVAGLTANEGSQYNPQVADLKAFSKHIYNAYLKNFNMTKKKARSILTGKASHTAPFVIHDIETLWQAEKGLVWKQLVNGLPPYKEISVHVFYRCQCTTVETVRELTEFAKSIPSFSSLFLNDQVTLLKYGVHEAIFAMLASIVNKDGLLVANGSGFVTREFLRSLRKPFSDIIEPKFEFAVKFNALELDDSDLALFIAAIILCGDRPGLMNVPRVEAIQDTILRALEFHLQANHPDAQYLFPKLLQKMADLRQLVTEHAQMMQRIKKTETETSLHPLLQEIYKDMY
In assay [7] the target is Peroxisome proliferator-activated receptor gamma (Homo sapiens) (UniProt P37231). Description: qHTS assay for small molecule agonists of peroxisome proliferator-activated receptor gamma signaling (AID 588536; active means well fitted curve in the direction sought with a large enough effect in the signal ratio, with a control signal flat, not every such curve was filed as active; inconclusive means small, poorly fitted or top-dose-only effect, or effect the other way, or a change in a side signal; inactive means no such curve, though single readings can be large or run the other way; the % refers to the signal ratio;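 further: 0% = DMSO basal wells and 100% = rosiglitazone at 2 µM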). In outline:
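HEK293 UAS-bla reporter line, 1% charcoal/dextran FBS; titration, 16 h, 37 C; CCF4 loading 2 h RT; fluorescence 460/530 nm. Normalized to rosiglitazone 2 uM = 100%, DMSO = 0%.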

In assay [8] the target is Vitamin D3 receptor (Homo sapiens) (UniProt P11473). The assay is described as follows: qHTS assay for small molecule antagonists of vitamin D receptor signaling (AID 588541).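 Further: receptor activated by calcitriol during compound treatment; series mostly up to about 77 µM; on the % scale 0 is the no-effect control and ±100 the full control effect.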 The method, boiled down: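 VDR-UAS-bla HEK293T cells in 2% charcoal-stripped FBS were stimulated with 1-alpha,25-dihydroxyvitamin D3 (3 nM final) plus compound for 16 h at 37 C. The beta-lactamase CCF4 readout was normalized to 50 nM agonist and DMSO, and Hill fits gave IC50.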
Sequence of Vitamin D3 receptor (Homo sapiens) (P11473 whole entry, looked up): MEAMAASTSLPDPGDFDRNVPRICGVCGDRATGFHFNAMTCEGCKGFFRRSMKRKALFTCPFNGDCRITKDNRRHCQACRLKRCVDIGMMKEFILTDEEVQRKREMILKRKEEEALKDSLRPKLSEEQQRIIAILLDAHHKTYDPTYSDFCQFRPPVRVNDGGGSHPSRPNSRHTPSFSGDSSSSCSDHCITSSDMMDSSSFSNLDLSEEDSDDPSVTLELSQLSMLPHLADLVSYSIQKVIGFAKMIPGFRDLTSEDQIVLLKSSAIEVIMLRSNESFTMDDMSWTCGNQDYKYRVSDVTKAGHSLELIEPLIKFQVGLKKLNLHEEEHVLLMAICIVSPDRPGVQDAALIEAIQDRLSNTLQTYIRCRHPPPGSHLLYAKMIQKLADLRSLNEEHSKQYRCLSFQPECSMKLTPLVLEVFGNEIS

The nature of assay [9]: qHTS for Inhibitors of ATXN expression: Validation of Cytotoxic Assay (AID 588349; active means well fitted curve in the direction sought with a large enough effect; inconclusive means small, poorly fitted or top-dose-only effect, or another doubt; inactive means no such curve, though single readings can be large; an effect the other way counts as inactive or inconclusive; further: on the % scale 0 is the no-effect control and ±100 the full control effect). The method, boiled down: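 HEK293 cells treated with titrated compound for 72 hr at 37 degrees C; viability read as intracellular ATP by CellTiter Glo luminescence.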
Assay [10] is described as follows: qHTS for Inhibitors of ATXN expression: Validation (AID 588378; active means well fitted curve in the direction sought with a large enough effect; inconclusive means small, poorly fitted or top-dose-only effect, or another doubt; inactive means no such curve, though single readings can be large; an effect the other way counts as inactive or inconclusive; further: nearly all actives have a fitted effect of over 75% in size; further: potency means the concentration at half of the fitted maximal effect). In outline: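 Compounds were pinned onto attached HEK293 cells carrying an ATXN2-firefly luciferase construct and incubated 24 hrs at 37 degrees C. Each well then received a fluorescent viability reagent followed by luciferase substrate for end-point luminescence.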
For assay [11], the target named is Estrogen receptor (Homo sapiens) (UniProt P03372). Description: qHTS assay for small molecule antagonists of estrogen receptor alpha signaling (AID 588513; active means well fitted curve in the direction sought with a large enough effect in the signal ratio, with a control signal flat, not every such curve was filed as active; inconclusive means small, poorly fitted or top-dose-only effect, or effect the other way, or a change in a side signal; inactive means no such curve, though single readings can be large or run the other way; the % refers to the signal ratio; further: potency means the concentration at half of the fitted maximal effect). In outline:
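Fluorescence from CCF4 substrate after 2 h at room temperature gave reporter activity; cells had been exposed to compound and 0.5nM 17-beta-estradiol for 18 h at 37 C. Hill-equation fitting yielded IC50 and maximal response.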

The target in assay [12] is DNA dC->dU-editing enzyme APOBEC-3G (Homo sapiens) (UniProt Q9HC16). Description: qHTS for inhibitors of Vif-A3G interactions: Validation (AID 588379; active means well fitted curve in the direction sought with a large enough effect; inconclusive means small, poorly fitted or top-dose-only effect, or another doubt; inactive means no such curve, though single readings can be large; an effect the other way counts as inactive or inconclusive; further: 0% is about no effect). The method, boiled down:
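HeLa cells stably expressing Vif and A3G-eYFP, 700 cells/well, incubated overnight at 37 deg C, then exposed to compound overnight at 37 deg C. Inhibition of Vif-mediated degradation read as increased yellow fluorescence (Ex 488/Em 500-530) by laser-scanning cytometry.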

The target of assay [13] is Glucocorticoid receptor (Homo sapiens) (UniProt P04150). The assay is described as follows: qHTS assay for small molecule antagonists of glucocorticoid receptor signaling (AID 588533; active means well fitted inhibition curve with a large enough effect in the signal ratio, with a control signal flat, not every such curve was filed as active; inconclusive means small, poorly fitted or top-dose-only effect, or effect the other way, or a change in a side signal; the % refers to the signal ratio; further: potency means the concentration at half of the fitted maximal effect). In outline: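 Antagonist-mode qHTS: compound titrations added to GRE-bla HeLa cells, then dexamethasone 2 nM final; 18 h, 37 C. CCF4 FRET fluorescence normalized to dexamethasone and DMSO; IC50 from Hill fit.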
Sequence of Glucocorticoid receptor (Homo sapiens) (P04150 whole entry, looked up): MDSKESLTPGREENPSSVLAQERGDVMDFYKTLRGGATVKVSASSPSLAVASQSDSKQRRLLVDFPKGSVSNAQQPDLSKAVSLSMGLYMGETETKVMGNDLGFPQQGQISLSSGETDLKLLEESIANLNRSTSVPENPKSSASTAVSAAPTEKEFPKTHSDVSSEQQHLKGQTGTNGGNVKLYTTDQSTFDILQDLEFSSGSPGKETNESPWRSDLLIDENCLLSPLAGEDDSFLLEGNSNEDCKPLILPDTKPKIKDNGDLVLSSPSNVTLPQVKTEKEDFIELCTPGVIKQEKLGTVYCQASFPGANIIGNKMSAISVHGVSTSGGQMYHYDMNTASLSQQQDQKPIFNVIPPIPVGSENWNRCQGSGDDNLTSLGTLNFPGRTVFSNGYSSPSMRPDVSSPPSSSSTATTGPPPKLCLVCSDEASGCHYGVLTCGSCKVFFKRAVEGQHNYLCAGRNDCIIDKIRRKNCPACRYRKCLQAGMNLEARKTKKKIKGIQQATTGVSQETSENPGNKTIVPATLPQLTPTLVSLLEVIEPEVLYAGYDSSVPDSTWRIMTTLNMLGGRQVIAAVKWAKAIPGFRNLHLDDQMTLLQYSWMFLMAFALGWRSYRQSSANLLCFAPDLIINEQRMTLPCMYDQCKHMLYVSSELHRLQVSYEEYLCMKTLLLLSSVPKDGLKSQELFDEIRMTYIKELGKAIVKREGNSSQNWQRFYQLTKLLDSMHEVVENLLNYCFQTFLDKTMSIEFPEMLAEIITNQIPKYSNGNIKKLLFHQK

Assay [14] has as its target Vitamin D3 receptor (Homo sapiens) (UniProt P11473). Description: qHTS assay for small molecule agonists of vitamin D receptor signaling (AID 588543).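 Further: 0% = DMSO basal and 100% = reference agonist control.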 In outline: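 Reporter cells (HEK293T, VDR-UAS-bla) were seeded in medium with 2% charcoal-stripped serum and incubated 5 h, then compounds in concentration series were added for 16 h at 37 °C. Stimulation was scaled between DMSO basal and 50 nM 1α,25-dihydroxyvitamin D3.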

Assay [15] concerns the target Bile acid receptor (Homo sapiens) (UniProt Q96RI1). The assay is described as follows: qHTS assay for small molecule antagonists of farnesoid X receptor signaling (AID 588526). Further: potency means the concentration at half of the fitted maximal effect. The method, boiled down:
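Antagonist mode: titrated compounds tested against chenodeoxycholic acid stimulation (normalized to 50 uM CDCA and DMSO) in GeneBLAzer HEK293T cells for 16 h. Beta-lactamase read by CCF4 fluorescence; IC50 from Hill fits.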

Assay [16] has the same target. The assay is described as follows: qHTS assay for small molecule agonists of farnesoid X receptor signaling (AID 588527).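 Further: series mostly up to about 77 µM; 0% = vehicle basal and 100% = reference agonist.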 The conditions noted are these: HEK293T FXR-UAS-bla, beta-lactamase ratio, 16 h; stronger effect = higher value. In outline:
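Quantitative HTS used FXR-UAS-bla HEK293T cells with 16 h compound incubation at 37 C. EC50 values came from concentration-response curves normalized to chenodeoxycholic acid.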

Assay [17] concerns the target Glucocorticoid receptor (Homo sapiens) (UniProt P04150). The assay is described as follows: qHTS assay for small molecule agonists of glucocorticoid receptor signaling (AID 588532; active means well fitted curve in the direction sought with a large enough effect in the signal ratio, with a control signal flat; inconclusive means small, poorly fitted or top-dose-only effect, or a change in a side signal; inactive means no such curve, though single readings can be large or run the other way; the % refers to the signal ratio;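 further: 100% = dexamethasone at 0.1 µM and 0% = DMSO only wells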). The following applies: HeLa MMTV-bla, beta-lactamase ratio, agonist, 18 h; stronger effect = higher value; percent of dexamethasone control, DMSO zero. The method, boiled down: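 HeLa GRE-bla reporter cells; 18 h compound exposure at 37 C; 2 h CCF4 loading at room temperature; fluorescence at 460 and 530 nm; EC50 by Hill equation.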

For assay [18], the target named is Peroxisome proliferator-activated receptor gamma (Homo sapiens) (UniProt P37231). The assay is described as follows: qHTS assay for small molecule antagonists of peroxisome proliferator-activated receptor gamma signaling (AID 588537; active means well fitted inhibition curve with a large enough effect in the signal ratio, with a control signal flat, not every such curve was filed as active; inconclusive means small, poorly fitted or top-dose-only effect, or effect the other way, or a change in a side signal; the % refers to the signal ratio; further: potency means the concentration at half of the fitted maximal effect). The method, boiled down: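 PPARγ-UAS-bla HEK293 cells (3000/well) in 1% charcoal/dextran-stripped FBS are treated with compound, then stimulated with 50 nM rosiglitazone for 16 h at 37 °C. Read-out is CCF4 β-lactamase fluorescence after 2 h at RT. IC50 comes from Hill fits normalised to rosiglitazone and DMSO.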
Sequence of Peroxisome proliferator-activated receptor gamma (Homo sapiens) (P37231 whole entry, looked up): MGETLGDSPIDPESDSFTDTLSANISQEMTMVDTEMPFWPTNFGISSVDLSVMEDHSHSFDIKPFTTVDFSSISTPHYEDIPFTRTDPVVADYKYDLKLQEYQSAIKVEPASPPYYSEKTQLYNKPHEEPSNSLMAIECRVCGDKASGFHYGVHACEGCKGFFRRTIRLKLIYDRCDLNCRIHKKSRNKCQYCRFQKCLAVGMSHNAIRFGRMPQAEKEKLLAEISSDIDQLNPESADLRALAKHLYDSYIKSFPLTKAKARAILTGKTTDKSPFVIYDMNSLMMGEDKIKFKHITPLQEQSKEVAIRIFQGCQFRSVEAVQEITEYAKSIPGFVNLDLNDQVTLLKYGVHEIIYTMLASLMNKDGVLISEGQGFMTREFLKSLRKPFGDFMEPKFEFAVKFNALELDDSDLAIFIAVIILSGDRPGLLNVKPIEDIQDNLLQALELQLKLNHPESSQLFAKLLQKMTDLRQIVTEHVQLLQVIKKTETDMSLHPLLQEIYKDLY

Assay [19] can be described thus: qHTS assay for small molecule agonists of retinoid X receptor alpha signaling (AID 588544).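 On activation: 0% = DMSO basal wells and 100% = reference agonist.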 The following applies: HEK293T RXRa-UAS-bla, beta-lactamase reporter, 18 h; 530 nm emission.
Assay [20] concerns the target Retinoic acid receptor RXR-alpha (Homo sapiens) (UniProt P19793). The assay is described as above.

Active and inactive are the calls of the source. Unless noted, the call rests on the fitted dose curve.

Sequence of Bile acid receptor (Homo sapiens) (Q96RI1 whole entry, looked up): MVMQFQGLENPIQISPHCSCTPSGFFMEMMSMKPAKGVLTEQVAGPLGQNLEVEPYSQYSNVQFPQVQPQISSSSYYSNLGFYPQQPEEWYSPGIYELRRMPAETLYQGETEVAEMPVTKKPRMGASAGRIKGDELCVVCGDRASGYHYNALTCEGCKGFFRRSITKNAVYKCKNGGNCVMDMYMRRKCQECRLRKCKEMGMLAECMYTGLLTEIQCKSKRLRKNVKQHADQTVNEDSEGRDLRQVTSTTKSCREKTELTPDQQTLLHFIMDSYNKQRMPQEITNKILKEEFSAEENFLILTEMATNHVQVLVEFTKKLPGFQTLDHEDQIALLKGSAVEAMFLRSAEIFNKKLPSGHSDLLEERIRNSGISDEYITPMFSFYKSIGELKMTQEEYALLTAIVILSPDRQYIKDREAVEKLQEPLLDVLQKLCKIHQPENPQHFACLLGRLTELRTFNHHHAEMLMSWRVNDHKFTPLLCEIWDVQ
Sequence of Androgen receptor (Homo sapiens) (P10275 whole entry, looked up): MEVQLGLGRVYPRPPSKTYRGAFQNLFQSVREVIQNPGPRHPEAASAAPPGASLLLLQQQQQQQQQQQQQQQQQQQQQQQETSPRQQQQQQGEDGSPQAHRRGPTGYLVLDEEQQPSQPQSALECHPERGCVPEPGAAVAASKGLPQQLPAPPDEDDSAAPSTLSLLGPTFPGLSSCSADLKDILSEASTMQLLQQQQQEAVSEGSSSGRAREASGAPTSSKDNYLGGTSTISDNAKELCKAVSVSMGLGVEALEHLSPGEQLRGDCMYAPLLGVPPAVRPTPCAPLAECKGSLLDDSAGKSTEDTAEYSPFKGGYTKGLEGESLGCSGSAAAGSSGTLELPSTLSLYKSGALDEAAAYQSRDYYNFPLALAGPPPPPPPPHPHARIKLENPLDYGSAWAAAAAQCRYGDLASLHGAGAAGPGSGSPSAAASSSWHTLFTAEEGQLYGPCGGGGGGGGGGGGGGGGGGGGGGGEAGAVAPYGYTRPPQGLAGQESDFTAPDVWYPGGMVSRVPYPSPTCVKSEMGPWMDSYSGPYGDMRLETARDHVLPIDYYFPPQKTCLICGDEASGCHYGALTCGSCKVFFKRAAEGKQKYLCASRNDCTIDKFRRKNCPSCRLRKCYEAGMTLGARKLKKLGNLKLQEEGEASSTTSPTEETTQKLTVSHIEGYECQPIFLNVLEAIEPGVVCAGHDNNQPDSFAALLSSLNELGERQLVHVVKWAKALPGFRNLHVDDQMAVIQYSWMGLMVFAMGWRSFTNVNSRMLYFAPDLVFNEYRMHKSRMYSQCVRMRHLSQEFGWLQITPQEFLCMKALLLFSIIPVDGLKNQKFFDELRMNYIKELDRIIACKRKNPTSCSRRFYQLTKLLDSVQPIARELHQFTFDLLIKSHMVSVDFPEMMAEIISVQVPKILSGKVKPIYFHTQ
Sequence of DNA dC->dU-editing enzyme APOBEC-3G (Homo sapiens) (Q9HC16 whole entry, looked up): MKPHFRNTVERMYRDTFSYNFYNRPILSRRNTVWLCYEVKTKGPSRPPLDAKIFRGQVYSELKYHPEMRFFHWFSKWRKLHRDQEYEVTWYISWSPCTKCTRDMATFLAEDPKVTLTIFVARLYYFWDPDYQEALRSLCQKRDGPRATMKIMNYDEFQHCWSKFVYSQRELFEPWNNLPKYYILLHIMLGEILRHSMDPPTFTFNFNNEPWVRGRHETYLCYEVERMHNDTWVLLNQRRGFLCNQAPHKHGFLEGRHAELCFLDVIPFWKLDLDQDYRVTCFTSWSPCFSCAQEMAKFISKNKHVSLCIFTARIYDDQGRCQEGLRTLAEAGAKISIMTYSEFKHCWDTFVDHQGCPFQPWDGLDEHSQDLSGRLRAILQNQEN
Sequence of Retinoic acid receptor RXR-alpha (Homo sapiens) (P19793 whole entry, looked up): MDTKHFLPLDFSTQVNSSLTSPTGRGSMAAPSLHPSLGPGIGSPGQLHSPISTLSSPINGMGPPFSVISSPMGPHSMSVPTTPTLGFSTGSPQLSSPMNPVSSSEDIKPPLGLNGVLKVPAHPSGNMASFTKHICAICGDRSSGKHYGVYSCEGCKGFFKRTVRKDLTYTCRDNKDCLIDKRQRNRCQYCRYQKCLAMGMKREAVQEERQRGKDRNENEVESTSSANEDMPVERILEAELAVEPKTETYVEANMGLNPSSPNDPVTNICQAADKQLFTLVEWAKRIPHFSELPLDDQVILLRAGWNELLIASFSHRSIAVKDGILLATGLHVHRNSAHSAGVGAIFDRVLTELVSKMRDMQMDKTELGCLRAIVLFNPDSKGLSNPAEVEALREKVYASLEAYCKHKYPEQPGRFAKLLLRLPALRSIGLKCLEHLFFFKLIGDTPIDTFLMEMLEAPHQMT

`COP(=S)(OC)Oc1ccc(Sc2ccc(OP(=S)(OC)OC)cc2)cc1`: the Potency result in [1] and in assay [6] was “inactive” each time. The activation in assay [2] is -10.3% (inactive). Also, the compound was called inactive in assay [3], in assay [4], in assay [7] and in [8]. Further, in assay [5], the max response is -0.163%.

Take `COC(=O)C1=CCCN(C)C1`: the compound was called inactive in assay [9]. For the same compound, the Potency result in assay [10] is “inactive”.

`NC(N)=NC(=O)c1nc(Cl)c(N)nc1N`: the Potency entry in assay [11] is “inactive”.

In the case of `c1ccc2nc(N3CCNCC3)ccc2c1`, the call in assay [12] was inactive.

For the compound `CCC(=O)O[C@H]1CC[C@H]2[C@@H]3CCC4=CC(=O)CC[C@]4(C)[C@H]3CC[C@]12C`, the Potency in [1] is 2.82 µM (active); in assay [2] it was 0.0089 µM (active); in [13], 31.6 µM (active). Also, the result in assay [4] and in assay [14] was inactive. For the same compound, the max response in assay [5] was -14.3%. For the same compound, the Potency result in assay [6] was “inactive”.

Take `CCNc1nc(Cl)nc(NCC)n1`: the Potency entry in assay [1], in assay [15], in assay [13] and in assay [18] was “inactive” each time. Besides, the activation is -2% (inactive) in assay [16] and 3.33% (inactive) in [17]. In addition, the compound was called inactive in [7], in [8], in assay [14] and in [20]. The max response in assay [19] is -18.2%.

In the case of `Oc1ccc(Cl)cc1Cc1cc(Cl)ccc1O`, the Potency in assay [11] was 44.7 µM [inconclusive] (active); in assay [15], 7.94 µM (active); in assay [18], 35.5 µM (active). Further, the outcome in assay [3] and in assay [4] was inactive. Also, the activation in [16] was 1.29% (inactive).

In the case of `COC(=O)C1=C(C)NC(C)=C(C(=O)OC)C1c1ccccc1[N+](=O)[O-]`, the Potency in assay [10] is 11.2 µM (active); in assay [13] it was 31.6 µM (active).

For the compound `CN1[C@@H]2CC[C@H]1CC(OC(=O)c1cc(Cl)cc(Cl)c1)C2` (stereo partly specified), the result in assay [12] was inactive.

As for `N#Cc1nn(-c2c(Cl)cc(C(F)(F)F)cc2Cl)c(N)c1S(=O)C(F)(F)F` (stereo unspecified), in assay [1], the Potency entry was “inactive”. The activation in assay [16] is 6.05% (inactive); in assay [17], -6.58% (inactive).

In the case of `O=C(NC(=O)c1c(F)cccc1F)Nc1cc(Cl)c(OC(F)(F)C(F)C(F)(F)F)cc1Cl` (stereo unspecified), the Potency result in assay [11], in [1], in assay [15] and in assay [18] was “inactive” in each case. Moreover, the results for the activation in assay [2], in assay [16] and in [17] were -6.9% (inactive), -0.875% (inactive) and 15.8% (inactive), respectively. Also, the compound was called inactive in assay [3], in assay [7], in assay [8], in assay [14] and in assay [20]. Moreover, the max response in assay [19] was determined as 11.9%.

On to `CC[C@H]1CN2CCc3cc(OC)c(OC)cc3[C@@H]2C[C@@H]1C[C@H]1NCCc2cc(OC)c(OC)cc21`, for which the Potency in assay [10] is 0.282 µM (active).

For the origin of these results see PubChem BioAssay (NCATS).
